# Source: PubChem BioAssay (EPA / NIEHS)
# Calls of active or inactive are those of the source. How the source made its calls: active means hit-call score of the fitted dose curve at least 0.9, where 1 is the maximum; inactive means score below 0.9.
# System: TTR (gene 7276)
# Assay: CCTE_GLTED_hTTR_0.125uM: CCTE's human Transthyretin (hTTR) Inhibition Assay, with 0.125uM TTR, Great Lakes Toxicology and Ecology Division (GLTED) Lab (AID 2284431);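 further: hits lower the fluorescence signal relative to DMSO baseline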
# Outline: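 Cell-free displacement of ANSA probe from 0.125uM TTR after 2 h incubation with chemical. Fluorescence read at 380 nm excitation/475 nm emission; loss of signal relative to DMSO indicates T4-site displacement.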
row,SMILES,AC50
1,O=c1ssc(Cl)c1Cl,0.578 µM (active)
2,CCC(C)(C)c1ccc(O)cc1,14.4 µM (active)
3,CCCCc1ccc(O)cc1,6.48 µM (active)
4,O=S(=O)(c1ccc(O)cc1)c1ccc(O)cc1,19.9 µM (active)
5,CO/N=C(/C(=O)OC)c1ccccc1COc1ccccc1C,3.22 µM (active)
6,CCCCCCCc1ccc(O)cc1,0.736 µM (active)
